From PubChem
Shown is part of a subset that was picked to be rich in hits.
Cruzain noTriton = cruzain (T. cruzi) inhibition without detergent | Potency, µM, without a hit: max response, negative = inhibition, usual class: inhibitors | 200,000 compounds, 2.3% hits | P25779 | AID 1476 | purified cruzain, Z-FR-AMC fluorescence, no detergent; active means well fitted curve in the direction sought with a large enough effect; inconclusive means small, poorly fitted or top-dose-only effect, or another doubt; inactive means no such curve, though single readings can be large; an effect the other way counts as inactive or inconclusive;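 further: potency means the concentration at half of the fitted maximal effect; plate controls were enzyme without inhibitor for no effect and buffer without enzyme for full effect; nearly all actives have a fitted effect of over 40% in size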
Target sequence (P25779 123-467 limits assumed): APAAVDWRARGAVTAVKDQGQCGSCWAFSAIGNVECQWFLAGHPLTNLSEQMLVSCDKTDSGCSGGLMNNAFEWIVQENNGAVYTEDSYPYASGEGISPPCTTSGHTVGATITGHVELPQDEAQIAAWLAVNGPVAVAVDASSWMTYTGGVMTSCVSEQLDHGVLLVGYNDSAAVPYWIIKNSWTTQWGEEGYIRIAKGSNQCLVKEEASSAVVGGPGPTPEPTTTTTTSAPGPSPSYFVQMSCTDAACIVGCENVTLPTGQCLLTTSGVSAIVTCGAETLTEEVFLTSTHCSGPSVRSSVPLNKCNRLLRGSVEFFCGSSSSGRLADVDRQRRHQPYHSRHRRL
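Detergent-free condition (0.00005% Triton X-100) in acetate buffer pH 5.5 with DTT. 1.5 nM enzyme and compound were pre-mixed 15 min, then 2 uM Z-FR-AMC substrate added; reaction progress from fluorescence change between first and third reads (60 s).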
Cruzain inh Det = blocks cruzain activity in presence of Triton detergent; P25779; purified cruzain, Z-FR-AMC fluorescence, 0.01% Triton; Potency, µM, without a hit: max response, negative = inhibition, usual class: inhibitors; 200,000 compounds, 0.43% hits; AID 1478; active means well fitted curve in the direction sought with a large enough effect; inconclusive means small, poorly fitted or top-dose-only effect, or another doubt; inactive means no such curve, though single readings can be large; an effect the other way counts as inactive or inconclusive;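 further: potency means the concentration at half of the fitted maximal effect; plate controls were neutral wells for no effect and buffer without enzyme for full effect; nearly all actives have a fitted effect of over 40% in size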
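Enzyme 1.5 nM, Z-FR-AMC 2 uM, NaOAc 100 mM pH 5.5, DTT 5 mM, Triton X-100 0.01%; 15 min RT compound preincubation; kinetic ex360/em450, 60 s delta.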
NS1 inh = influenza NS1 inhibition; 270,000 compounds, 0.4% hits; Potency, µM (highest dose often 46.1 µM), inactives show at the top dose activity, positive = more growth; further: potency means the concentration at half of the fitted maximal effect; actives are rising curves; nearly all actives have a fitted effect of over 50% in size
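Compounds were scored for reversing the slow growth caused by influenza A NS1 in S. cerevisiae, measured by optical density at 600 nm. Assay medium contained 2% galactose at pH 6.0; NS1-free yeast of the same strain were the positive control.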
Flu NS1 inh = influenza NS1 function inhibition validation; AID 492980; activity change, negative = inhibition, % at 32.9 µM; 1,400 tested, under 10 active; influenza NS1 function cell assay, 15-point titration; shares compounds with NS1 inh; further: 0% is about no effect
PR8 titer = influenza NS1 inhibitors: inhibition of influenza A/PR/8/34 replication | 95 compounds, 30% hits | virus titer (log TCID50), log10 TCID50 at 5 µM | shares compounds with NS1 inh | MDCK infected influenza A/PR/8/34, virus titer TCID50; stronger effect = lower value; call rule not given here
The depositor's hits bear a star; ? = inconclusive; / = no result shown. Unless noted, the call rests on the fitted dose curve.

SMILES	Cruzain noTriton	Cruzain inh Det	NS1 inh	Flu NS1 inh	others
COc1cc(Nc2ncc3c(n2)CCN(Cc2ccc(OC(C)C)c(OC)c2)C3)cc(OC)c1	-0.7%	-5.7%	/	/
COC(=O)c1sc2nc(C)cc(C)c2c1N	/	/	3.1%	/
C/C(=N\NC(=S)NC(C)C)c1ccc(Cl)s1	-9.6%	-11.3%	-30.5%	/
COc1ccccc1-n1c(SCC(=O)NC(C)(C)C)nc(O)cc1=O	1.0%	1.2%	8.91µM*	35.7	PR8 titer=7.66
O=C(/C=C/c1ccc(Cl)c([N+](=O)[O-])c1)Nc1ccc(N2CCCC2)cc1	15.8µM*	-27.3%	?	18.1
Cc1cc(C)n(S(=O)(=O)c2cc(C(=O)O)c(Cl)cc2Cl)n1	-5.2%	-8.4%	?	9.6
NC(CCl)=N[C@H]1CN2CCC1CC2	15.1%	2.3%	-4.1%	/
Cc1sc2nc(SCc3ccccc3)n(Cc3ccco3)c(=O)c2c1C	?	-0.1%	?	/
CCC(CC)c1nn2c(=O)cc(COc3ccc(NC(=O)c4ccc(Cl)cc4)cc3)nc2s1	9.0%	0.3%	/	/
O=S1(=O)c2cccc3cccc(c23)N1Cc1ccc(-c2nnco2)cc1	-19.9%	-3.5%	-19.7%	/
O=S(=O)(/N=C(/Nc1cccc2ccccc12)c1ccccc1)c1cccs1	-0.3%	1.2%	14.1µM*	-12.7
COc1ccc2c(c1)nc(NCCO)n2C	-5.4%	-5.0%	3.55µM*	-1.8
Cc1cccc(C)c1Nc1c(-c2ccccc2Cl)nc2cnccn12	12.9%	-5.9%	/	/
O=C1CCCC/C1=C\Nc1ccc(O)cc1	-4.7%	-7.7%	?	-9.1
COc1cccc(NC(=O)Nc2nc(-c3ccc(OC)c(OC)c3)cs2)c1	/	/	-17.3%	/
O=C1N=C(N2CCc3ccccc3C2)S/C1=C\c1cccc(O)c1	-4.9%	-11.0%	?	?
Cc1nnc(NC(=O)CSc2ncc(-c3ccccc3)[nH]2)s1	/	/	4.47µM*	7.2
O=S(=O)(/N=C(/Nc1cccc2ccccc12)c1ccccc1)c1ccccc1	/	/	16.4%	/
O=C(c1ccc(S(=O)(=O)N2CCCC2)cc1)N1CCN(c2ccccc2)CC1	/	/	4.47µM*	-32.4
Cc1ccc(S(=O)(=O)NCC(Nc2cccc(Cl)c2)c2ccccc2)cc1 (stereo not given)	-26.8%	-5.9%	/	/
CCC(=O)N1CCc2cc(S(=O)(=O)CCC(=O)Nc3ccc(Cl)c(C(F)(F)F)c3)ccc21	0.6%	-2.3%	/	/
COc1ccc(CN2C(=O)NC(=O)/C(=C/c3cc(OC)c(OC)c(OC)c3)C2=O)cc1	/	/	9.3%	/
CCOC(=O)C1CCN(C(=O)CS(=O)Cc2nc(-c3ccc(C)cc3)oc2C)CC1 (stereo not given)	18.4%	-3.1%	11.2µM*	-0.2	PR8 titer=8
c1ccsc1	7.6%	0.5%	/	/
COc1ccc(-c2nc3cnc(N4CCOCC4)nc3n(Cc3cccs3)c2=O)cc1	9.6%	7.7%	/	/
SMILES	Cruzain noTriton	Cruzain inh Det	NS1 inh	Flu NS1 inh	others
N=c1c2c(n(Cc3ccc(F)cc3)c3c1CCC3)CCC2	-2.6%	2.4%	1µM*	-29.3
Cc1ccc(-c2onc(C)c2C)cc1S(=O)(=O)Nc1cccc(Cl)c1C	14.3%	-5.4%	/	/
COc1cc(C2NC(=S)NC(c3ccccc3)=C2C(C)=O)ccc1O (stereo not given)	/	/	5.8%	/
O=C(Nc1ccc(S(=O)(=O)Nc2nccs2)cc1)c1cc(-c2ccccc2)nc2ccccc12	1.1%	-9.3%	11.2µM*	0.6
O=C(Nc1ccc2c(c1)Cc1ccccc1-2)c1cccnc1	/	/	-55.8%	/
CC1CCc2cc(F)ccc2N1C(=O)CSc1nnc2c(n1)[nH]c1ccc(F)cc12 (stereo not given)	-6.5%	11.1%	?	3.5
Cc1ccc(NC2CCCN(C(=O)CCN3CCOCC3)C2)cc1C (stereo not given)	/	/	?	-3.4
O=S(=O)(Nc1ccc(N2CCCCC2)cc1)c1ccccc1	-1.3%	-2.6%	?	?
CCCCNC(=O)CN(c1cc(C(F)(F)F)ccc1Cl)S(C)(=O)=O	3.1%	-3.3%	1µM*	-4.0	PR8 titer=8
COc1cccc(Cn2c(=O)c(-c3cccc(Cl)c3)nc3cncnc32)c1	4.0%	-6.3%	/	/
O=C(COc1ccc(Cl)cc1Cl)OCC(=O)N1CCCc2ccccc21	2.8%	-7.2%	-12.1%	/
CCCCOc1ccc(-c2nc(/C=N/c3nccs3)c(O)o2)cc1	?	0.5%	3.6%	/
O=C(NCC1CCCO1)C(c1cccs1)N(Cc1cccs1)C(=O)c1ccc(-c2ccccc2)[nH]1 (stereo not given)	18.2%	-3.8%	12.6µM*	-29.7
Cc1cccc(NC(=O)NCc2ccc3c(c2)cc(C)n3C)c1	7.94µM*	5.7%	11.2µM*	12.7
CCc1ccc(NC(=O)CN2C(=O)c3ccccc3Sc3ccc(C(=O)N4CCCC4)cc32)cc1	-8.2%	-5.6%	/	/
CC(C)CC(C(=O)Nn1cnnc1)N1C(=O)c2ccccc2C1=O (stereo not given)	-1.9%	-0.4%	12.3%	/
O=S(=O)(c1cccc(C(F)(F)F)c1)N1CCC(Oc2ccc(-n3cnnn3)cc2)CC1	1.6%	-2.3%	/	/
S=C1c2ccccc2CN1c1ccccc1	-5.9%	-4.7%	?	1.3
C=CCOC(=O)C1(C(NC(=O)OC)c2ccccc2)C(=O)Cc2ccccc21 (stereo not given)	-11.8%	4.0%	/	/
CC(=O)n1c(COS(C)(=O)=O)nc2ccccc21	-14.3%	4.9%	1.4%	/
CC(=O)N1CCc2c(sc3c2c(=O)n(-c2ccc(C)cc2)c(=O)n3CC(=O)Nc2ccccc2)C1	?	-6.1%	/	/
Cn1c(O)c(C=NCc2ccco2)c(=O)n(C)c1=O	-4.5%	-1.7%	8.91µM*	-13.5
CN1[C@@H]2CC(OC(=O)[C@H](CO)c3ccccc3)C[C@@H]1[C@H]1O[C@H]12 (stereo not given in full)	4.8%	-4.6%	/	/
Cc1c(Cl)cccc1Nc1sc(C(=O)c2ccccc2)c(N)c1S(=O)(=O)c1ccccc1	?	-4.7%	/	/
CCCOc1ccc(C2NC(=S)NC(c3ccccc3)=C2C(=O)Nc2ccc(C)cc2)cc1OC (stereo not given)	-4.2%	-4.7%	12.6µM*	0.1
SMILES	Cruzain noTriton	Cruzain inh Det	NS1 inh	Flu NS1 inh	others
CC(C)NC(=O)c1ccccc1S(=O)(=O)c1ccccc1C#N	-9.3%	0.9%	1.0%	/
COc1ccc(C2CC(c3cccs3)=NN2S(C)(=O)=O)cc1OC (stereo not given)	/	/	5.4%	/
COc1ccc(N(C(=O)c2snc(C(N)=O)c2N)C(C(=O)NC2CCCC2)c2ccc(F)cc2)c(OC)c1 (stereo not given)	/	/	8.6%	/
COCCn1c(=O)c(-c2cn(C)c3ccccc23)nc2cnc(N3CCNCC3)nc21	-7.2%	-2.8%	/	/
O=C(CSc1nnc(-c2ccc(Cl)cc2)c(-c2ccc(Cl)cc2)n1)NC1CCCC1	-9.3%	-7.8%	/	/
COc1ccccc1NC(=O)N1CCN(C(=O)Nc2ccccc2OC)CC1	/	/	-1.5%	/
CCCC(=O)Nc1cc2c3c(c1)C(C)C(=O)N3CCC2 (stereo not given)	/	/	1.8%	/
CC1Cc2ccccc2N1C(=O)CSc1nnc(-c2ccccc2)c(-c2ccccc2)n1 (stereo not given)	15.8µM*	-0.8%	?	-0.5
Nc1nc(NCCc2ccccc2)nc(NCc2ccccc2)c1[N+](=O)[O-]	/	/	7.3%	/
COC(=O)[C@]1(C)CCC(c2ccc(C)cc2)=C(CC(=O)O)C1	15.2%	-0.9%	-3.8%	/
C#CC(C)(C)NS(=O)(=O)c1cc(-c2nnc(Nc3ccc(C)cc3)c3ccccc23)ccc1C	-15.8%	-2.6%	/	/
